Among the data in the supplement of paper PMC7156485 are cell number and H1.0 immunofluorescence intensity values, retold here.

Conditions in all cases: concentration: 10 µM; 24 h
The test system of experiment [1] is HCC1569. Description: cell number relative to DMSO (% of DMSO); higher = more cells (less growth inhibition / toxicity). In a few lines: (§1)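 For HCC1569 and TDF cells, compounds at 10 µM were applied for 24 h at 37 °C in triplicate in 384-well plates. Cells were fixed in 3.7% formaldehyde, stained for H1.0 and with DAPI, and imaged at ×10 over six fields per well. The endpoint, H1.0 nuclear intensity or cell number, is shown as percent of the plate control using the median of replicates. Positional effects were smoothed for HCC1569 only.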

Experiment [2] deals with TDF. The description is as above. Put shortly:
as §1

In experiment [3] the test system is TDF. The experiment in a line: H1.0 immunofluorescence intensity relative to DMSO (% of DMSO); higher = stronger H1.0 induction, active = 120 or more. Put shortly:
as §1

The subject of experiment [4] is HCC1569. The experiment in a line: H1.0 immunofluorescence intensity relative to DMSO (% of DMSO); higher = stronger H1.0 induction, active = 140 or more. Put shortly: as §1

Values joined by “and” are separate entries in the source; they are usually repeats but may differ in a detail not shown here. Equal entries are not always repeated. ± gives the standard deviation of the averaged measurements.
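Wherever H1.0 immunofluorescence intensity relative to DMSO is given: TDF is a line of transformed human dermal fibroblasts of mesenchymal origin.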
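Wherever cell number relative to DMSO is given: TDF denotes transformed human dermal fibroblasts of mesenchymal origin.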

With `C=CCN1CCC23CCCCC2C1Cc1ccc(O)cc13.O=C(O)C(O)C(O)C(=O)O` (stereo not drawn) [Levallorphan tartrate], the cell number in the experiment with HCC1569 [1] came out at 99.1; with TDF [2] it was 118. Further, the values for the H1.0 immunofluorescence intensity in the experiment with TDF [3] and in the experiment with HCC1569 [4] were 90.1 (inactive) and 100 (inactive), respectively.

In the case of `CC[N+](CC)(CC)CC.[Cl-]` [Tetraethylammonium chloride], the values for the cell number in the experiment with HCC1569 [1] and in the experiment on TDF [2] were 101 and 108, respectively. Also, the H1.0 immunofluorescence intensity is 90.2 (inactive) with TDF [3] and 108 (inactive) in the experiment with HCC1569 [4].

For the compound `CC[NH+](CC)CC.Nc1ncnc2c1ncn2C1OC2COP([O-])(=S)OC2C1O` (stereo not drawn) [Rp-cAMPS triethylamine], the cell number in the experiment on HCC1569 [1] was 103; in the experiment on TDF [2], 113. In addition, the H1.0 immunofluorescence intensity with TDF [3] was 86 (inactive); with HCC1569 [4], 88.3 (inactive).

`CC1=C(O)C(=O)C2OC2C1=O` (single isomer, unassigned; (-)): the cell number is 80 in the experiment with HCC1569 [1] and 98.1 in the experiment on TDF [2]. Also, the H1.0 immunofluorescence intensity in the experiment with TDF [3] was 96.7 (inactive); in the experiment on HCC1569 [4], 117 (inactive).

In the case of `Cl.O=C(CCCN1CCC2(CC1)C(=O)NCN2c1ccccc1)c1ccc(F)cc1` [Spiperone hydrochloride], the values for the cell number in the experiment on HCC1569 [1] and in the experiment with TDF [2] were 105 and 87.3, respectively. In addition, the H1.0 immunofluorescence intensity is 116 (inactive) in the experiment with TDF [3] and 99.6 (inactive) with HCC1569 [4].

As to `Cl.Cl.c1ccc(CCCN2CCN(CCOC(c3ccccc3)c3ccccc3)CC2)cc1`, the cell number came to 98.6 with HCC1569 [1] and 91.5 with TDF [2]. For the same compound, the figures for the H1.0 immunofluorescence intensity with TDF [3] and in the experiment with HCC1569 [4] were 103 (inactive) and 102 (inactive), respectively.

As for `OC1CN2CCCC(O)C2C1O` (stereo not drawn) [Swainsonine], the cell number in the experiment with HCC1569 [1] worked out at 100; in the experiment with TDF [2], 98.6. For the same compound, the H1.0 immunofluorescence intensity in the experiment on TDF [3] was 99.5 (inactive); with HCC1569 [4], 95.8 (inactive).

On to `C[N+]1(C)C2CCC1CC(OC(=O)c1c[nH]c3ccccc13)C2.[I-]` (stereo not drawn) [3-Tropanylindole-3-carboxylate methiodide], for which the cell number in the experiment with HCC1569 [1] worked out at 100; with TDF [2], 106. For the same compound, the H1.0 immunofluorescence intensity with TDF [3] is 95.5 (inactive); in the experiment with HCC1569 [4] it was 114 (inactive).

Turning to `COc1cc2c(cc1O)CCNC2C` (stereo not drawn) [Salsoline], the cell number with HCC1569 [1] was 100; in the experiment with TDF [2], 104. For the same compound, the H1.0 immunofluorescence intensity in the experiment on TDF [3] is 91 (inactive); in the experiment on HCC1569 [4] it was 95.5 (inactive).

For the compound `CC(C)NC(C)Cc1ccc(I)cc1.Cl` (stereo not drawn) [Iofetamine hydrochloride], the cell number with HCC1569 [1] came to 105; with TDF [2] it was 113. For the same compound, the H1.0 immunofluorescence intensity in the experiment with TDF [3] was 91.5 (inactive); in the experiment on HCC1569 [4] it was 91.7 (inactive).

`CCn1cnc2c(Nc3cccc(Cl)c3)nc(NC3CCCCC3N)nc21.Cl` (stereo not drawn): the cell number in the experiment on HCC1569 [1] amounted to 53; with TDF [2] it was 21.5. In addition, the H1.0 immunofluorescence intensity is 132 (active) in the experiment on TDF [3] and 101 (inactive) in the experiment on HCC1569 [4].

As for `Nc1ccncc1` [4-Aminopyridine], the results for the cell number in the experiment with HCC1569 [1] and in the experiment with TDF [2] were 101 and 103, respectively. Further, the H1.0 immunofluorescence intensity was 95.3 (inactive) in the experiment with TDF [3] and 88 (inactive) in the experiment on HCC1569 [4].

In the case of `COc1ccc(C(=O)OC2CCC3(C)C4CCC5C6(O)CC(O)C7(O)C(CN8CC(C)CCC8C7(C)O)C6(O)CC53OC24O)cc1OC` (stereo not drawn) [Veratridine], the cell number stood at 107 in the experiment with HCC1569 [1] and 97.2 in the experiment on TDF [2]. Besides, the H1.0 immunofluorescence intensity was 96.7 (inactive) in the experiment with TDF [3] and 81.9 (inactive) with HCC1569 [4].

For the compound `CC(C)(C)C1(O)CC2OC(=O)CC23C(=O)OC2OC(=O)C(O)C231` (stereo not drawn) [Bilobalide], the cell number in the experiment on HCC1569 [1] came out at 99.9; with TDF [2], 109. For the same compound, the H1.0 immunofluorescence intensity was 96.7 (inactive) with TDF [3] and 97.2 (inactive) in the experiment on HCC1569 [4].

As for `CC(C)(C)c1o[nH]c(=O)c1CC(N)C(=O)O` (stereo not drawn), the cell number in the experiment with HCC1569 [1] is 98.3; with TDF [2] it was 104. Also, the values for the H1.0 immunofluorescence intensity in the experiment on TDF [3] and with HCC1569 [4] were 90 (inactive) and 95 (inactive), respectively.

Take `CC1CCC2C(C)C3CCC4(O)C(CC5C4CC(=O)C4CC(=O)CCC45C)C3CN2C1` (stereo not drawn) [Sevedindione]: the cell number is 99.8 with HCC1569 [1] and 110 in the experiment with TDF [2]. Further, the H1.0 immunofluorescence intensity in the experiment on TDF [3] was 91.7 (inactive); in the experiment with HCC1569 [4], 85 (inactive).

Consider `COc1ccc(C(=O)OC2CC3CCC(C2)N3C)cc1OC` (stereo not drawn) [Convolvamine], for which the cell number in the experiment on HCC1569 [1] amounted to 105; in the experiment on TDF [2], 96.1. The results for the H1.0 immunofluorescence intensity with TDF [3] and in the experiment on HCC1569 [4] were 97.8 (inactive) and 90 (inactive), respectively.

In the case of `CCC1(O)C(=O)OCc2c1cc1n(c2=O)Cc2cc3ccccc3nc2-1` (stereo not drawn) [Camptothecin], the cell number is 54.2 ± 2.9 in the experiment on HCC1569 [1] and 24 ± 1.1 in the experiment with TDF [2]. The H1.0 immunofluorescence intensity is 128 (active) with TDF [3] and 120 (inactive) with HCC1569 [4].

Consider `NC(CP(=O)(O)O)C(=O)O` (racemic), for which the cell number in the experiment with HCC1569 [1] amounted to 105; in the experiment with TDF [2], 104. Also, the H1.0 immunofluorescence intensity was 82.6 (inactive) with TDF [3] and 91.4 (inactive) with HCC1569 [4].

Turning to `O=C1NC(=O)c2c1c1c3ccccc3n3c1c1c2c2ccccc2n1C1CCC3O1`, the cell number was 77.9 and 77.4 with HCC1569 [1]; 74.9 and 76.9 in the experiment with TDF [2]. Also, the H1.0 immunofluorescence intensity with TDF [3] was 105 (inactive) and 100 (inactive); in the experiment with HCC1569 [4] it was 126 (inactive) and 107 (inactive).

Regarding `CN(C)C(=O)C(CCN1CCC(O)(c2ccc(Cl)cc2)CC1)(c1ccccc1)c1ccccc1.Cl` [Loperamide hydrochloride], the cell number in the experiment on HCC1569 [1] was found to be 84.8; in the experiment on TDF [2], 88.6. Moreover, the H1.0 immunofluorescence intensity was 102 (inactive) with TDF [3] and 122 (inactive) in the experiment with HCC1569 [4].

`Cl.O=C1CCC2(O)C3Cc4ccc(O)c5c4C2(CCN3CC2CC2)C1O5` (stereo not drawn) [Naltrexone hydrochloride]: the cell number with HCC1569 [1] is 103; in the experiment on TDF [2] it was 115. Besides, the H1.0 immunofluorescence intensity is 90.8 (inactive) with TDF [3] and 96 (inactive) with HCC1569 [4].

Consider `COc1ccc2c(c1OC)C(=O)OC2C1c2cc3c(cc2CCN1C)OCO3` (single isomer, unassigned; (+)) [(+)-Hydrastine], for which the cell number was 98.7 in the experiment with HCC1569 [1] and 104 in the experiment with TDF [2]. Moreover, the values for the H1.0 immunofluorescence intensity in the experiment with TDF [3] and in the experiment with HCC1569 [4] were 96.4 (inactive) and 89.2 (inactive), respectively.

On to `C[N+]1(C)CCN(c2ccccc2)CC1.[I-]` [1,1-Dimethyl-4-phenyl-piperazinium iodide], for which the cell number in the experiment with HCC1569 [1] was 99; with TDF [2], 93. Further, the figures for the H1.0 immunofluorescence intensity in the experiment on TDF [3] and in the experiment with HCC1569 [4] were 95.8 (inactive) and 109 (inactive), respectively.

Regarding `COC(=O)C1(O)CC2OC1(C)n1c3ccccc3c3c4c(c5c6ccccc6n2c5c31)C(=O)NC4` (stereo not drawn) [K-252a, Nocardiopsis sp.], the cell number with HCC1569 [1] came to 33.7; in the experiment with TDF [2] it was 2.54. Also, the H1.0 immunofluorescence intensity with HCC1569 [4] is 75.8 (inactive).

For `CC(C)c1cc2c(c(O)c1O)C1(C(=O)O)CCCC(C)(C)C1CC2` (stereo not drawn) [Carnosic acid], the values for the cell number in the experiment with HCC1569 [1] and in the experiment on TDF [2] were 96.8 and 99.9, respectively. Moreover, the values for the H1.0 immunofluorescence intensity in the experiment on TDF [3] and in the experiment on HCC1569 [4] were 95.3 (inactive) and 103 (inactive), respectively.
